Results filed as inconclusive are left out. A number with no mark means an inactive call. Calls come from the whole dose curve; as a rule, active = well fitted inhibition curve with a large enough effect; inconclusive = small, poorly fitted or top-dose-only effect; inactive = flat fitted curve, though single readings scatter.

The experiment has as its system Zika virus NS2B-NS3 protease. Description: Primary screen GU AMC qHTS for Zika virus inhibitors (AID 1347154).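 Note: 0% = no-inhibitor control and -100% = no-enzyme control; nearly all actives have a fitted effect of over 70% in size.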 To be noted: Zika NS2B-NS3 unlinked protease, AMC fluorogenic substrate; series mostly up to 54.1 µM; activity change, negative = inhibition: at the top concentration. The procedure, abridged:
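Fluorogenic AMC-substrate cleavage by noncovalent NS2B-NS3 protease complex (25 nM, pH 8.0 Tris buffer with Tween 20) followed for 15 minutes at room temperature (~20% conversion). Percent inhibition from ex340/em450 signal change, fitted by 4-parameter Hill equation.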
Background: qHTS replaces the single test concentration by a dilution series.
As to `Nc1ccc(C(=O)OCC(O)CO)cc1` (stereo not drawn), the “activity change, negative = inhibition” value is -4.17%. In the case of `CCCC(=O)Nc1ccc(O)c(C(C)=O)c1` it was 4.08%.

On to `CC(=O)Nc1ccc(S(=O)(=O)Nc2cc(C)on2)cc1`, for which the “activity change, negative = inhibition” value is 0.421%.

(Values after PubChem BioAssay (NCATS).)
